{"source": "PubChem BioAssay (NCI)", "note": "This is part of a sample that, as a whole, favours compounds with a hit. Of some 83,000 tested, about 20% had one in any assay.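 For each line, cells grew in 96-well plates with the test compound present at a single concentration for 48 hours.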 Values without a mark were called inactive. The source made the active and inactive calls."}
{"tested_on": "T-47D breast", "test": "NCI-60 one-dose screen, 48 h (100 = growth as untreated, 0 = no growth, -100 = all killed)", "conditions": "10 µM unless noted", "description": "Growth inhibition of the T-47D human tumor cell line is measured as a screen for anti-cancer activity. Cells are grown in 96 well plates and exposed to the test compound for 48 hours. Compounds are tested at a single concentration, which is 10^-5 M for most compounds. The reported endpoint is percent growth (GI% or GIPRCNT), where numbers from 0 - 100% represent growth inhibition, and numbers from -100% - 0 represent cell death. For example, a value of 40 represents 60% growth inhibition. A value of 0 means no net growth occurred over the course of the experiment. A value of -40 indicates 40% of cells at the beginning of the experiment died by the end of the experiment. A value of -100 means all cells are dead at the end of the experiment.\nNCI-60 Human Tumor Cell Lines Screen was performed using the standard one-dose NCI protocol, which is described in more detail at https://dtp.cancer.gov/discovery_development/nci-60/default.htm.\nCompounds with GIPRCNT values below 10 were considered active. Activity score was based on GIPRCNT using the following formula: […]\nScore is 0 for GIPRCNT values of 100 or above, 50 for GIPRCNT values of 0, and 100 for GIPRCNT values of -100."}
{"smiles": "CC1C2CCC(C2)C1COCCOCCO", "note": "(stereo not given)", "growth": "98.7%"}
{"smiles": "CCCCn1c(C)nc2cc(Nc3nc(Cl)nc4nc[nH]c34)ccc21", "growth": "39.3%"}
{"smiles": "COc1cc(C2Nc3ccccc3S2)cc(CN2CCOCC2)c1O", "note": "(stereo not given)", "growth": "88.4%"}
{"smiles": "O=C(Cc1ccc(Nc2ccnc(C(F)(F)F)c2)cc1)N/N=C/c1ccccc1O", "growth": "18.4%"}
{"smiles": "c1ccc2c(c1)cnc1ccccc12", "growth": "96.8%"}
{"smiles": "COc1c(-c2cc(-c3ccc(C)o3)[nH]c(=O)n2)c(O)cc2occc12", "growth": "45.5%"}
{"smiles": "CCCN(CCC)CC(O)COc1ccccc1C(=O)Nc1ccccc1", "note": "(stereo not given)", "growth": "97.1%"}
{"smiles": "CCOc1cccc(/C=N/NC(=O)c2ccc(Nc3ccnc(C(F)(F)F)c3)cc2)c1O", "growth": "3.07% (active)"}
{"smiles": "CCCCCCCCCCCCCC(=S)NCCCC[C@H](NC(=O)OCc1ccccc1)C(=O)Nc1ccccc1", "growth": "43.5%"}
{"smiles": "Nc1c(C(=O)Nc2cccc(Cl)c2)sc2ncc(Br)cc12", "growth": "62.6%"}
{"smiles": "CC(=O)OC1Oc2ccccc2-c2oc3nc(=N)n(C)c-3cc21", "note": "(stereo not given)", "growth": "93.6%"}
{"smiles": "Cc1cc(C)c2c(NC(=O)Nc3ccc(Cl)c(Cl)c3)n[nH]c2n1", "growth": "93.3%"}
{"smiles": "O=C(Nc1ccccc1Cl)Oc1ccc2ccccc2c1", "growth": "88.5%"}
{"smiles": "CC(=O)c1cccc(Nc2ncnc3ccc(NC(=O)c4ccco4)cc23)c1", "growth": "77.1%"}
{"smiles": "CC(=O)[C@H]1CC[C@H]2[C@@H]3CC[C@H]4CC=CC[C@]4(C)[C@H]3CC[C@]12C", "growth": "95.2%"}
{"smiles": "CCOC(=O)C(=CNc1ccccc1Cl)C(=O)OCC", "growth": "95%"}
{"smiles": "C/C=C(\\C)C(C(=O)NC1CCCCC1)N(C(=O)C1CCc2cc(F)ccc2O1)c1ccc([N+](=O)[O-])cc1", "note": "(stereo not given)", "growth": "88.1%"}
{"smiles": "O=NN(CC(=O)NNc1ccccc1)CC(=O)NNc1ccccc1", "growth": "46.6%"}
{"smiles": "COc1ccc(-c2nc(-c3cc(OC)cc(OC)c3)[nH]c2-c2ccc(OC)cc2)cc1", "growth": "6.56% (active)"}
{"smiles": "O=c1c2sc3ncc(Cl)cc3c2nnn1-c1cccc(Cl)c1", "growth": "74.7%"}
{"smiles": "O=C1C=CC(=O)N1c1cccc(N2C(=O)C=CC2=O)c1", "growth": "-13.6% (active)"}
{"smiles": "COc1ccc([C@@H]2[C@@H](Oc3ccccc3)C(=O)N2c2cc(OC)c(OC)c(OC)c2)cc1F", "growth": "87.4%"}
{"smiles": "N#Cc1c(NN)n(C2OC(CO)C(O)C2O)c2ncnc(N)c12", "note": "(stereo not given)", "growth": "-14.9% (active)"}
{"smiles": "CC(=O)c1cc(C(=O)c2ccc3c(c2)Sc2ccccc2N3)c2c(C)cccn12", "growth": "58.1%"}
{"smiles": "CS(=O)(=O)Nc1cc(-c2cc3ncc(C#N)c(Nc4ccc(Oc5ccccc5)c(Cl)c4)c3s2)cnc1Cl", "growth": "15.8%"}
{"smiles": "NC(=S)N/N=C(/c1cccs1)C1CC1", "growth": "20.6%"}
{"smiles": "O=c1c2sc3ccccc3c2nnn1-c1ccc(F)c(Cl)c1", "growth": "45.9%"}
{"smiles": "Cc1ccc(O)c(Cc2ccccc2)c1", "growth": "101%"}
{"smiles": "COCCn1c(Nc2ccc(C(=O)NO)cc2)nc2ccccc21", "growth": "35.3%"}
{"smiles": "Nc1ccc(N(O)/C=C2\\C=CC=CC2=O)cc1N", "growth": "78.8%"}
{"smiles": "COc1ccc(/C=C2\\CCCC3=C2N=C2SC(C)=NN2C3c2ccc(OC)c(OC)c2)cc1OC", "note": "(stereo not given)", "growth": "48.3%"}
{"smiles": "COc1ccc(/C(=C\\c2cc(OC)c(OC)c(OC)c2)C(=O)N2CCN(c3ccccc3)CC2)cc1O", "growth": "87.4%"}
{"smiles": "COc1ccc(C2CC(c3ccc(Nc4ccnc5cc(Cl)ccc45)cc3)=NN2c2ccccc2)cc1", "note": "(stereo not given)", "growth": "92.9%"}
{"smiles": "O=C(/C=C/c1cc([N+](=O)[O-])ccc1Cl)c1ccccc1", "growth": "72.3%"}
{"smiles": "C/C(=N\\OC(=O)Nc1ccccc1)c1ccccc1", "growth": "104%"}
{"smiles": "CC(COC(=O)c1ccccc1)N1CC2CCC(C1)O2", "note": "(stereo not given)", "growth": "103%"}
{"smiles": "O=[N+]([O-])c1cccc([I+]c2ccccc2)c1", "growth": "50.1%"}
{"smiles": "COC(=O)c1ccc(NC(N)=NCCC(C)(C)c2ccc(C(F)(F)F)cc2)nc1", "growth": "-3.4% (active)"}
{"smiles": "CCCNC(=S)N/N=C(\\C)c1ccccn1", "growth": "37.2%"}
{"smiles": "CCCc1cc2c(cc1CN(Cc1cc3c(cc1CCC)OCO3)C(=N)OCC)OCO2", "growth": "84.7%"}
